Laboratory results taken from PubChem BioAssay AID1159580 (chemical genetic matrix, 2015).
Values joined by “and” are separate entries in the source; they are usually repeats but may differ in a detail not shown here. Equal values may be shown once. About 2,000 (36%) of roughly 5,500 compounds were called active. Not shown: some 18% with an inconclusive outcome. Cut-off read from the data, not from the text of the source: active = normalized growth mostly below about 0.91 (no sharp cut-off); inconclusive = no clear call, values can overlap the other calls; inactive = mostly above about 0.92. The list shows a part of the results.

Assay: chemical genetic growth profiling, strain panel (AID 1159580);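 note: tested at 20 µM; growth read once vehicle control cultures reached saturation at 30 °C; 1 = growth at the plate median or of vehicle wells; lower values mean less growth of the strain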
Conditions: growth OD

Measured: normalized growth

N[C@@H]1CONC1=O
inactive: S. cerevisiae deletion strains, locus YAL021C, strain ccr4, hits give low values 0.982 | S. cerevisiae deletion strains, locus YAL026C, strain drs2, hits give low values 0.977 | S. cerevisiae deletion strains, locus YAL030W, strain snc1, hits give low values 0.973 | S. cerevisiae deletion strains, locus YBL061C, strain skt5, hits give low values 0.963 | S. cerevisiae deletion strains, locus YBR009C, strain hhf1, hits give low values 1.02 | S. cerevisiae deletion strains, locus YBR021W, strain FUR4, hits give low values 1.01 | S. cerevisiae deletion strains, locus YBR023C, strain chs3, hits give low values 0.975 | S. cerevisiae deletion strains, locus YBR171W, strain sec66, hits give low values 0.974 | S. cerevisiae deletion strains, locus YBR229C, strain ROT2, hits give low values 1.01 | S. cerevisiae deletion strains, locus YBR231C, strain swc5, hits give low values 1.01 | S. cerevisiae deletion strains, locus YBR279W, strain paf1, hits give low values 0.964 | S. cerevisiae deletion strains, locus YCL011C, strain gbp2, hits give low values 0.969 | S. cerevisiae deletion strains, locus YCL016C, strain dcc1, hits give low values 0.953 | S. cerevisiae deletion strains, locus YCL029C, strain bik1, hits give low values 1.01 | S. cerevisiae deletion strains, locus YCL069W, strain vba3, hits give low values 0.98 | S. cerevisiae deletion strains, locus YCR088W, strain abp1, hits give low values 0.981 | S. cerevisiae deletion strains, locus YDL005C, strain med2, hits give low values 0.958 | S. cerevisiae deletion strains, locus YDL035C, strain GPR1, hits give low values 1.03 | S. cerevisiae deletion strains, locus YDL040C, strain nat1, hits give low values 0.971 | S. cerevisiae deletion strains, locus YDL074C, strain BRE1, hits give low values 1.02 | S. cerevisiae deletion strains, locus YDL101C, strain DUN1, hits give low values 1.02 | S. cerevisiae deletion strains, locus YDL185W, strain tfp1, hits give low values 1.02 | S. cerevisiae deletion strains, locus YDL192W, strain arf1, hits give low values 1.01 | S. cerevisiae deletion strains, locus YDR001C, strain nth1, hits give low values 0.986 | S. cerevisiae deletion strains, locus YDR069C, strain doa4, hits give low values 1.01 | S. cerevisiae deletion strains, locus YDR101C, strain arx1, hits give low values 1 | S. cerevisiae deletion strains, locus YDR137W, strain rgp1, hits give low values 1.01 | S. cerevisiae deletion strains, locus YDR159W, strain sac3, hits give low values 0.995 | S. cerevisiae deletion strains, locus YDR162C, strain NBP2, hits give low values 1.03 | S. cerevisiae deletion strains, locus YDR195W, strain ref2 0.983 | S. cerevisiae deletion strains, locus YDR297W, strain sur2, hits give low values 0.993 | S. cerevisiae deletion strains, locus YDR318W, strain mcm21, hits give low values 1.02 | S. cerevisiae deletion strains, locus YDR334W, strain swr1, hits give low values 0.97 | S. cerevisiae deletion strains, locus YDR335W, strain msn5, hits give low values 0.991 | S. cerevisiae deletion strains, locus YDR388W, hits give low values 1.01 | S. cerevisiae deletion strains, locus YDR392W, strain spt3, hits give low values 0.934 | S. cerevisiae deletion strains, locus YDR502C, strain sam2, hits give low values 1.02 | S. cerevisiae deletion strains, locus YEL003W, strain gim4, hits give low values 0.992 | S. cerevisiae deletion strains, locus YEL037C, strain rad23, hits give low values 0.982 | S. cerevisiae deletion strains, locus YEL061C, strain CIN8 (second series), hits give low values 1 | S. cerevisiae deletion strains, locus YEL061C, strain CIN8, hits give low values 1.01 | S. cerevisiae deletion strains, locus YER015W, strain faa2, hits give low values 0.99 | S. cerevisiae deletion strains, locus YER016W, strain bim1, hits give low values 0.946 | S. cerevisiae deletion strains, locus YER110C, hits give low values 1.02 | S. cerevisiae deletion strains, locus YER111C, strain swi4, hits give low values 0.992 | S. cerevisiae deletion strains, locus YER155C, strain BEM2 (second series), hits give low values 1.03 | S. cerevisiae deletion strains, locus YER155C, strain BEM2, hits give low values 0.999 | S. cerevisiae deletion strains, locus YER167W, strain BCK2, hits give low values 1.01 | S. cerevisiae deletion strains, locus YFR010W, strain ubp6, hits give low values 0.997 | S. cerevisiae deletion strains, locus YGL078C, strain dbp3, hits give low values 1.01 | S. cerevisiae deletion strains, locus YGL086W, strain mad1, hits give low values 1.01 | S. cerevisiae deletion strains, locus YGL167C, strain pmr1, hits give low values 0.987 | S. cerevisiae deletion strains, locus YGL173C, strain kem1, hits give low values 0.984 | S. cerevisiae deletion strains, locus YGL227W, strain vid30, hits give low values 0.961 | S. cerevisiae deletion strains, locus YGL240W, strain doc1, hits give low values 1.01 | S. cerevisiae deletion strains, locus YGL248W, strain PDE1, hits give low values 1.01 | S. cerevisiae deletion strains, locus YGL253W, strain hxk2, hits give low values 0.969 | S. cerevisiae deletion strains, locus YGR135W, strain pre9, hits give low values 1.02 | S. cerevisiae deletion strains, locus YGR252W, strain gcn5, hits give low values 1.02 | S. cerevisiae deletion strains, locus YHR013C, strain ard1, hits give low values 0.964 | S. cerevisiae deletion strains, locus YHR027C, strain rpn1, hits give low values 1 | S. cerevisiae deletion strains, locus YHR030C, strain SLT2, hits give low values 1.01 and 1.03 | S. cerevisiae deletion strains, locus YHR079C, strain IRE1 (second series), hits give low values 1.01 | S. cerevisiae deletion strains, locus YHR079C, strain IRE1, hits give low values 1.03 | S. cerevisiae deletion strains, locus YHR094C, strain hxt1, hits give low values 1.01 | S. cerevisiae deletion strains, locus YHR129C, strain ARP1, hits give low values 1.01 | S. cerevisiae deletion strains, locus YHR142W, strain chs7, hits give low values 0.981 | S. cerevisiae deletion strains, locus YHR200W, strain rpn10, hits give low values 1.01 | S. cerevisiae deletion strains, locus YIL066C, strain RNR3, hits give low values 1.03 | S. cerevisiae deletion strains, locus YIL073C, strain SPO22, hits give low values 1.02 | S. cerevisiae deletion strains, locus YIL125W, strain kgd1, hits give low values 1.02 | S. cerevisiae deletion strains, locus YIR030C, strain dcg1, hits give low values 1.04 | S. cerevisiae deletion strains, locus YJL092W, strain hpr5, hits give low values 0.992 | S. cerevisiae deletion strains, locus YJL095W, strain BCK1 (second series), hits give low values 0.975 | S. cerevisiae deletion strains, locus YJL095W, strain BCK1, hits give low values 1.02 and 1.03 | S. cerevisiae deletion strains, locus YJL115W, strain asf1, hits give low values 0.968 | S. cerevisiae deletion strains, locus YJL129C, strain trk1, hits give low values 0.977 | S. cerevisiae deletion strains, locus YJL134W, strain LCB3, hits give low values 1.01 | S. cerevisiae deletion strains, locus YJL154C, strain vps35, hits give low values 0.985 | S. cerevisiae deletion strains, locus YJL164C, strain tpk1, hits give low values 1 | S. cerevisiae deletion strains, locus YJL166W, strain qcr8, hits give low values 0.998 | S. cerevisiae deletion strains, locus YJL168C, strain set2, hits give low values 1.01 | S. cerevisiae deletion strains, locus YJL187C, strain SWE1 (second series), hits give low values 1.05 | S. cerevisiae deletion strains, locus YJR043C, strain POL32, hits give low values 1 | S. cerevisiae deletion strains, locus YJR066W, strain TOR1, hits give low values 0.979 | S. cerevisiae deletion strains, locus YJR075W, strain HOC1, hits give low values 1.02 | S. cerevisiae deletion strains, locus YKL009W, strain mrt4, hits give low values 1.03 | S. cerevisiae deletion strains, locus YKL068W, hits give low values 1.01 | S. cerevisiae deletion strains, locus YKL085W, strain MDH1 (second series), hits give low values 1.05 | S. cerevisiae deletion strains, locus YKL085W, strain MDH1, hits give low values 1.05 | S. cerevisiae deletion strains, locus YKL160W, strain elf1, hits give low values 0.935 | S. cerevisiae deletion strains, locus YKR001C, strain vps1, hits give low values 1.02 | S. cerevisiae deletion strains, locus YKR026C, strain gcn3, hits give low values 0.986 | S. cerevisiae deletion strains, locus YKR091W, strain srl3, hits give low values 0.983 | S. cerevisiae deletion strains, locus YLL001W, strain dnm1, hits give low values 1.01 | S. cerevisiae deletion strains, locus YLL026W, hits give low values 0.983 | S. cerevisiae deletion strains, locus YLL041C, strain sdh2, hits give low values 0.975 | S. cerevisiae deletion strains, locus YLR027C, strain aat2, hits give low values 0.997 | S. cerevisiae deletion strains, locus YLR039C, strain RIC1, hits give low values 0.975 | S. cerevisiae deletion strains, locus YLR058C, strain SHM2, hits give low values 1.02 | S. cerevisiae deletion strains, locus YLR102C, strain apc9, hits give low values 1.01 | S. cerevisiae deletion strains, locus YLR113W, strain HOG1, hits give low values 1.03 | S. cerevisiae deletion strains, locus YLR221C, strain rsa3, hits give low values 1.03 | S. cerevisiae deletion strains, locus YLR258W, strain gsy2, hits give low values 0.97 | S. cerevisiae deletion strains, locus YLR262C, strain YPT6 (second series), hits give low values 1 | S. cerevisiae deletion strains, locus YLR262C, strain YPT6, hits give low values 1.01 | S. cerevisiae deletion strains, locus YLR268W, strain sec22, hits give low values 1.02 | S. cerevisiae deletion strains, locus YLR320W, strain mms22, hits give low values 0.997 | S. cerevisiae deletion strains, locus YLR330W, strain CHS5, hits give low values 1.01 | S. cerevisiae deletion strains, locus YLR342W, strain FKS1 (second series), hits give low values 1.02 | S. cerevisiae deletion strains, locus YLR342W, strain FKS1, hits give low values 0.99 | S. cerevisiae deletion strains, locus YLR357W, strain rsc2, hits give low values 0.948 | S. cerevisiae deletion strains, locus YLR370C, strain arc18, hits give low values 0.968 | S. cerevisiae deletion strains, locus YLR371W, strain rom2, hits give low values 0.998 | S. cerevisiae deletion strains, locus YLR384C, strain iki3, hits give low values 0.991 | S. cerevisiae deletion strains, locus YLR418C, strain cdc73, hits give low values 1.06 | S. cerevisiae deletion strains, locus YML016C, strain PPZ1, hits give low values 1.01 | S. cerevisiae deletion strains, locus YML032C, strain rad52, hits give low values 1.01 | S. cerevisiae deletion strains, locus YML120C, strain ndi1, hits give low values 0.994 | S. cerevisiae deletion strains, locus YML124C, strain tub3, hits give low values 1.02 | S. cerevisiae deletion strains, locus YMR058W, strain fet3, hits give low values 1.03 | S. cerevisiae deletion strains, locus YMR078C, strain ctf18, hits give low values 1.02 | S. cerevisiae deletion strains, locus YMR125W, strain sto1, hits give low values 0.968 | S. cerevisiae deletion strains, locus YMR129W, hits give low values 0.969 | S. cerevisiae deletion strains, locus YMR205C, strain PFK2, hits give low values 0.994 | S. cerevisiae deletion strains, locus YMR223W, strain ubp8, hits give low values 1.03 | S. cerevisiae deletion strains, locus YMR231W, strain pep5, hits give low values 0.98 | S. cerevisiae deletion strains, locus YMR307W, strain GAS1, hits give low values 0.923 | S. cerevisiae deletion strains, locus YNL067W, strain RPL9B, hits give low values 1.02 | S. cerevisiae deletion strains, locus YNL071W, strain lat1, hits give low values 0.996 | S. cerevisiae deletion strains, locus YNL183C, strain NPR1, hits give low values 0.973 | S. cerevisiae deletion strains, locus YNL209W, strain ssb2, hits give low values 0.989 | S. cerevisiae deletion strains, locus YNL233W, strain BNI4, hits give low values 1.02 | S. cerevisiae deletion strains, locus YNL248C, strain rpa49, hits give low values 0.94 | S. cerevisiae deletion strains, locus YNL250W, strain rad50, hits give low values 1.01 | S. cerevisiae deletion strains, locus YNL271C, strain bni1, hits give low values 1.02 | S. cerevisiae deletion strains, locus YNL298W, strain CLA4, hits give low values 1.01 | S. cerevisiae deletion strains, locus YNL307C, strain MCK1, hits give low values 1.02 | S. cerevisiae deletion strains, locus YNL322C, strain KRE1 (second series), hits give low values 0.947 | S. cerevisiae deletion strains, locus YNR049C, strain mso1, hits give low values 0.982 | S. cerevisiae deletion strains, locus YNR052C, strain pop2, hits give low values 1.02 | S. cerevisiae deletion strains, locus YOL012C, strain htz1 0.629 | S. cerevisiae deletion strains, locus YOL147C, strain pex11, hits give low values 1.01 | S. cerevisiae deletion strains, locus YOR001W, strain rrp6, hits give low values 1.02 | S. cerevisiae deletion strains, locus YOR061W, strain CKA2, hits give low values 1.02 | S. cerevisiae deletion strains, locus YOR069W, strain VPS5, hits give low values 1.02 | S. cerevisiae deletion strains, locus YOR070C, strain gyp1, hits give low values 0.984 | S. cerevisiae deletion strains, locus YOR080W, strain dia2, hits give low values 0.967 | S. cerevisiae deletion strains, locus YOR083W, strain WHI5, hits give low values 0.908 | S. cerevisiae deletion strains, locus YOR106W, strain vam3, hits give low values 0.937 | S. cerevisiae deletion strains, locus YOR136W, strain idh2, hits give low values 1.02 | S. cerevisiae deletion strains, locus YOR144C, strain elg1, hits give low values 1.02 | S. cerevisiae deletion strains, locus YOR184W, strain ser1, hits give low values 1.02 | S. cerevisiae deletion strains, locus YOR231W, strain MKK1, hits give low values 1.04 | S. cerevisiae deletion strains, locus YOR265W, strain rbl2, hits give low values 0.986 | S. cerevisiae deletion strains, locus YOR270C, strain vph1, hits give low values 1.05 | S. cerevisiae deletion strains, locus YOR290C, strain snf2, hits give low values 0.951 | S. cerevisiae deletion strains, locus YOR316C, strain cot1, hits give low values 1.02 | S. cerevisiae deletion strains, locus YPL051W, strain arl3, hits give low values 0.957 | S. cerevisiae deletion strains, locus YPL078C, strain atp4, hits give low values 0.963 | S. cerevisiae deletion strains, locus YPL106C, strain sse1, hits give low values 0.953 | S. cerevisiae deletion strains, locus YPL240C, strain hsp82, hits give low values 1 | S. cerevisiae deletion strains, locus YPL256C, strain CLN2, hits give low values 1.12 | S. cerevisiae deletion strains, locus YPR119W, strain clb2, hits give low values 1.02 | S. cerevisiae deletion strains, locus YPR141C, strain kar3, hits give low values 1.02 | S. cerevisiae deletion strains, locus YPR163C, strain tif3, hits give low values 1.02 | S. cerevisiae deletion strains, locus YPR167C, strain met16, hits give low values 1.02 | S. cerevisiae deletion strains, strain wtn01, hits give low values 1.02 | S. cerevisiae strains, strain wild type, hits give low values 1.01
